Measured values: PubChem BioAssay AID1851 (National Center for Advancing Translational Sciences (NCATS), 2009)
Out of some 16,000 compounds screened, about 4,000 (25%) were called active. Roughly 26% stayed inconclusive and do not appear here. The call rests on the fitted dose curve; in most records, active means well fitted curve in the direction sought with a large enough effect; inconclusive means small, poorly fitted or top-dose-only effect, or effect the other way; inactive means no such curve, though single readings can be large or run the other way. Only a sample is shown.

Each compound was assayed against Cytochrome P450 2C9 (Homo sapiens) (UniProt P11712) (assay: Cytochrome panel assay with activity outcomes). Details: recombinant CYP, pro-luciferin dealkylation, luminescence, p450-cyp2c9; series mostly up to 57.1 µM.
Cytochrome P450 2C9 (Homo sapiens), sequence (P11712 whole entry, looked up): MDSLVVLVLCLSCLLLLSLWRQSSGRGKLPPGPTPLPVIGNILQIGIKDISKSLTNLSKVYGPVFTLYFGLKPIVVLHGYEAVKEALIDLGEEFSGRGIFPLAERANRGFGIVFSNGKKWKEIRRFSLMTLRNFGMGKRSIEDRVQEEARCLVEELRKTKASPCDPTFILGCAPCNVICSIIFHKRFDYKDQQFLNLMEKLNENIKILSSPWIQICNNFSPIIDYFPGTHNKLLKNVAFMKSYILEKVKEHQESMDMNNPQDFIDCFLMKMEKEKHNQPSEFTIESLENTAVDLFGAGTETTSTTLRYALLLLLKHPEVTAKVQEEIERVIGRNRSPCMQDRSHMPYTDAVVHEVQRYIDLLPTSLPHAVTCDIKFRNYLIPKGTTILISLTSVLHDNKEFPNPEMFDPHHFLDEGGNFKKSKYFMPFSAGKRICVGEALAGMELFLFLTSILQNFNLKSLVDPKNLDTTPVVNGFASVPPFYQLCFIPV
On the % scale 0 is the no-effect control and ±100 the full control effect.

activity, negative = inhibition, inactive:
CC(C)NCC[C@@H](O)c1cc2ccccc2o1 17.2% [at 11.4 µM], CCOC(=O)n1ccn(C)c1=S 11.1% [at 25.6 µM], CN1CCCN(C)C1c1cc([N+](=O)[O-])ccc1O -15.9% [at 11.4 µM], COc1cccc2c1C(=O)c1c(O)c3c(c(O)c1C2=O)C[C@@](O)(C(=O)CO)C[C@H]3O[C@H]1C[C@@H](N)[C@H](O)[C@@H](C)O1.[W] 3.88% [at 11.4 µM], CN(C)Cc1ccc(C(C)(C)C)cc1-c1cc(C(C)(C)C)ccc1CN(C)C 4.33% [at 11.4 µM], Cc1ccccc1-c1nc(NC2CCNCC2)c2ccccc2n1 10.8% [at 2.29 µM], C/C(=N/S(=O)(=O)c1ccc(Cl)c(Cl)c1)OCC(C)(C)C 6.28% [at 11.4 µM], Cc1cnc(CNc2ccnc(-c3c(C)noc3C)n2)cn1 19.4% [at 2.29 µM], Cc1cc(N=Cc2c(CO)cnc(C)c2O)c(N=Cc2c(CO)cnc(C)c2O)cc1C.[Zn] -15.6% [at 11.4 µM], C/C(=N\O)c1cccc[n+]1Cc1ccccc1 -0.751% [at 11.4 µM]

AC50, inactive:
COc1ccc(NC(=O)N2CCCC3(CCN(S(C)(=O)=O)CC3)C2)cc1, CCNS(=O)(=O)c1ccc(NC(=O)c2cc(C(F)(F)F)nn2C)cc1, O=C(Nc1nc2ccccc2n1CCN1CCCCC1)C1CCCCC1, C=CCn1c(SCc2ccccc2)nc2scc(-c3ccc(C)o3)c2c1=O, C[N+]1(C)CCC[C@@H](OC(=O)C(O)(c2ccccc2)c2ccccc2)C1, CS(=O)(=O)c1ccccc1-c1nc(-c2cc(C(F)(F)F)cc(C(F)(F)F)c2)no1, CN(C)CC/C=C1\c2ccccc2Sc2ccc(Cl)cc21, CN1CCc2c(c3ccccc3n2C)C1, CN(C)CCNC(=O)C1CCCNC1=O (configuration not stated), Clc1ccc(N2CCCCCC2)nn1, CCOC(=O)c1[nH]c2cc3c(cc2c1NC(=O)CN1CCC2(CC1)OCCO2)OCO3, CC[N+](CC)(CC)CC(=O)Nc1c(C)cccc1C, O=C(Cn1ccc2ccccc2c1=O)N1CCN(c2cccc(Cl)c2)CC1, COc1ccccc1N1CCN(CCCCN2C(=O)c3ccccc3C2=O)CC1, CC(=O)c1c(N2CCC(C(N)=O)CC2)nc(=S)n(-c2ccccc2)c1C, CC(=O)N[C@@H](C(=O)O)C(C)(C)SN=O, CN1CCN(CCCN2c3ccccc3Sc3ccc(S(=O)(=O)N(C)C)cc32)CC1, C[C@@]12CCC(=O)C=C1CC[C@@H]1[C@@H]2[C@H](O)C[C@]2(C)[C@@H]1CC[C@]2(O)C(=O)COC(=O)CCC(=O)O, Cc1cc(C)cc(Oc2coc3cc(OC(=O)c4cccs4)ccc3c2=O)c1, C/C(=N\NC(=O)COc1ccc([N+](=O)[O-])cc1)C(C)(C)C, CN1CCN(c2ncc3ncc(=O)n(Cc4cccs4)c3n2)CC1, Cc1cccc(-n2nnc3cnn(C)c3c2=O)c1, CCCS(=O)(=O)N1CCCC(C(=O)NCCCOC(C)C)C1 (configuration not stated), CCOC(=O)C(NC(C)=O)C(OC(C)=O)c1cccc(N(CCO)CCO)c1 (configuration not stated), COC(=O)C1=C(C)Nc2ncnn2C1c1cccnc1 (configuration not stated), Cc1noc(C)c1C(=O)N1CCC[C@@]2(CCN(c3ncccn3)C2)C1, CCCCCC(=O)O[C@H](CC(=O)O)C[N+](C)(C)C, CN1CCC(=C2c3ccccc3C=Cc3ccccc32)CC1, CCCNC1CCS(=O)(=O)C1 (configuration not stated), O=C(Nc1nnc(CCS(=O)(=O)c2ccc(Br)cc2)s1)c1ccc([N+](=O)[O-])cc1, Cc1cc(C)nc(Nc2n[nH]c(-c3cccc4ccccc34)n2)n1, CSC(N)=NCCC[C@@H](N)C(=O)O

AC50, active:
Cc1cc([N+](=O)[O-])ccc1NCc1ccccc1 3.55 µM, CC(C)CC(C(=O)NCC1CCCO1)N(C(=O)Cn1nnc(-c2ccc(F)cc2)n1)c1cccc(C(F)(F)F)c1 (configuration not stated) 7.94 µM, c1ccc(-c2ccc(C3=Nn4c(Cn5nnc6ccccc65)nnc4SC3)cc2)cc1 12.6 µM, Cc1ccc(S(=O)(=O)Nc2nc3ccccc3nc2N2CCc3ccccc3C2)cc1 0.251 µM, O=c1c2ccccc2nc2n1C(CSCc1cccc(C(F)(F)F)c1)CS2 (configuration not stated) 2 µM, O=C(CCCNS(=O)(=O)c1cccc2nsnc12)NCCc1ccccc1 11.2 µM, N#Cc1c(NC(=O)C(F)(F)F)sc2c3c(=O)c4ccccc4c(=O)c=3oc3ccccc3c12 0.0501 µM, C[C@@H](C(=O)Cc1ccc2ccccc2c1)[C@@H]1C[C@@]1(C)[C@@H](NP(=O)(c1ccccc1)c1ccccc1)c1ccccc1 3.16 µM, CN1C(C(=O)Nc2ccccn2)=C(O)c2ccccc2S1(=O)=O 3.98 µM, COc1ccc(C(=O)Nc2cccc(OC(=O)c3ccc(C)c(C)c3)c2)cc1 3.55 µM, COC(=O)c1ccc(NC(=O)Cn2nc(-c3ccncc3)nc2SCC(=O)Nc2nccs2)cc1 0.224 µM, O=S(=O)(N/N=C\C=C\c1ccccc1)c1ccc(Br)cc1 0.501 µM, Cc1cc(NC(=O)Nc2ccc(N(C)C)cc2)c2cc(F)cc(F)c2n1 6.31 µM, C(=C\c1nnc(-c2cccs2)o1)/c1ccccc1 14.1 µM, N#C/C(=C\c1cc(Cl)cc(Cl)c1O)C(=O)NC1CCCCC1 12.6 µM, Clc1ccc(COC(Cn2ccnc2)c2ccc(Cl)cc2Cl)c(Cl)c1 (configuration not stated) 0.316 µM, Cc1ccc(NNS(=O)(=O)c2ccc(C)cc2)cc1 8.91 µM, CCn1nc2cc(C(=O)NCC34CC5CC(CC(C5)C3)C4)ccc2c1OC 14.1 µM, COC(=O)[C@@]1(Cc2ccc(F)cc2)[C@H]2c3cc(C(=O)N(C)C)n(Cc4c(CO)[nH]cc(C)c4=O)c3C[C@H]2CN1C(=O)c1ccccc1 10 µM, Cc1cccc(NC(=S)NC(=O)CCc2ccccc2)c1 7.94 µM
